From the supplement of paper PMC10338343
± gives the standard deviation.

How the values were obtained:
[1] = tested on: MILI (PIWIL2) piRISC loaded with L1MC piRNA (26 nt); experiment: pre-steady-state target cleavage rate (min^-1); guide: L1MC piRNA 5'p-UAACUAAAUACUAUGCAAGCUGUAGG; higher = faster piRNA-guided slicing of the target
Procedure, shortened: (§1)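 Cleave-'n-Seq used a transcribed, DNA-blocked target RNA library at 0.1 nM and active affinity-purified piRISC with one synthetic guide at 1 nM, with or without 500 nM GTSF1 partner protein, in HEPES–potassium acetate buffer at 33 °C for 0–8 or 0–960 min. Uncleaved targets were sequenced and normalised to depth and to weakly complementary targets, and three trials were pooled with k3 capped at 0.0001 min^-1. The pre-steady-state cleavage rate was estimated by a burst-and-steady-state fit.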

[2] = tested on: EfPiwi piRISC loaded with L1MC piRNA (26 nt); experiment: pre-steady-state target cleavage rate (min^-1); auxiliary factor: 500 nM Ephydatia muelleri Gtsf1; guide: L1MC piRNA 5'p-UAACUAAAUACUAUGCAAGCUGUAGG; MIWI and MILI are mouse PIWI proteins and EfPiwi is from a freshwater sponge; tags in brackets are library labels; higher = faster piRNA-guided slicing of the target
Procedure, shortened: as §1

[3] = auxiliary factor: 500 nM mouse GTSF1
[4] = auxiliary factor: none (no GTSF1)

UCCUCCUACACCUAGCAUAGUAUUUAGUUA
pre-steady-state target cleavage rate [1, 3]: 0.205 ± 0.027 | pre-steady-state target cleavage rate [1, 4]: 0.0056 ± 0.0018 | pre-steady-state target cleavage rate [2]: 0.00718 ± 0.0027

UCCUCCUACAGCUUGCAUUGUAUAUAGUUA
pre-steady-state target cleavage rate [1, 3]: 0.177 ± 0.018 | pre-steady-state target cleavage rate [1, 4]: 0.00393 ± 0.0025 | pre-steady-state target cleavage rate [2]: 0.00608 ± 0.0036

UCCUGGAUCAGGUUGCUUAGUAUUUAGUUA
pre-steady-state target cleavage rate [1, 3]: 0.189 ± 0.011 | pre-steady-state target cleavage rate [1, 4]: 0.00878 ± 0.0023 | pre-steady-state target cleavage rate [2]: 0.00555 ± 0.0024

UCCUCCUACUGCUUGCAUAGUAUUUAGUUA
pre-steady-state target cleavage rate [1, 3]: 0.27 ± 0.016 | pre-steady-state target cleavage rate [1, 4]: 0.00899 ± 0.0022 | pre-steady-state target cleavage rate [2]: 0.0494 ± 0.015

UCCUGGAUGAGCUUGCAUAGUAAUUAGUUA
pre-steady-state target cleavage rate [1, 3]: 0.184 ± 0.018 | pre-steady-state target cleavage rate [1, 4]: 0.00598 ± 0.0024 | pre-steady-state target cleavage rate [2]: 0.0154 ± 0.0044

UCCUGGAACAGCUUUCAUAGUAUUUAGUUA
pre-steady-state target cleavage rate [1, 3]: 0.197 ± 0.021 | pre-steady-state target cleavage rate [1, 4]: 0.00688 ± 0.0024 | pre-steady-state target cleavage rate [2]: 0.00631 ± 0.0025

UCCUGCUACAGCUUGCAUAGUAUUCAGUUA
pre-steady-state target cleavage rate [1, 3]: 0.244 ± 0.038 | pre-steady-state target cleavage rate [1, 4]: 0.00294 ± 0.0021 | pre-steady-state target cleavage rate [2]: 0.00508 ± 0.0017

UCCUGGAAGAGGUUGCAUAGUAUUUAGUUA
pre-steady-state target cleavage rate [1, 3]: 0.233 ± 0.012 | pre-steady-state target cleavage rate [1, 4]: 0.0116 ± 0.0031 | pre-steady-state target cleavage rate [2]: 0.00538 ± 0.0032

UCCUGCAACAGCUAGCAUAGUAUUUAGUUA
pre-steady-state target cleavage rate [1, 3]: 0.289 ± 0.02 | pre-steady-state target cleavage rate [1, 4]: 0.0104 ± 0.0028 | pre-steady-state target cleavage rate [2]: 0.0145 ± 0.004

UCCUCCUACAGCUUGCAUAGUAUUUAAGUUA
pre-steady-state target cleavage rate [1, 3]: 0.214 ± 0.022 | pre-steady-state target cleavage rate [1, 4]: 0.00686 ± 0.0024 | pre-steady-state target cleavage rate [2]: 0.00943 ± 0.0038

UCCUGGAUGUCCUUGCAUAGUAUUUAGUUC [g2:g19:cont:t1C]
pre-steady-state target cleavage rate [1, 3]: 0.0893 ± 0.011 | pre-steady-state target cleavage rate [1, 4]: 0.00931 ± 0.0026 | pre-steady-state target cleavage rate [2]: 0.00867 ± 0.0028

UCCUCCUACAGCUUGCAUAGUAAUUUAGUUA
pre-steady-state target cleavage rate [1, 3]: 0.199 ± 0.019 | pre-steady-state target cleavage rate [1, 4]: 0.00674 ± 0.0025 | pre-steady-state target cleavage rate [2]: 0.00821 ± 0.0033

UCCUGGAACAGCUUGCAAAGUAUUUAGAUA
pre-steady-state target cleavage rate [1, 3]: 0.085 ± 0.014 | pre-steady-state target cleavage rate [1, 4]: 0.00298 ± 0.0022 | pre-steady-state target cleavage rate [2]: 0.0036 ± 0.0024

UCCUGGAUCACCUUGGAUAGUAUUUAGUUA
pre-steady-state target cleavage rate [1, 3]: 0.173 ± 0.02 | pre-steady-state target cleavage rate [1, 4]: 0.00563 ± 0.0021 | pre-steady-state target cleavage rate [2]: 0.00371 ± 0.0037

UCCUGGAUCAGGUUGGAUAGUAUUUAGUUA
pre-steady-state target cleavage rate [1, 3]: 0.164 ± 0.013 | pre-steady-state target cleavage rate [1, 4]: 0.0112 ± 0.0027 | pre-steady-state target cleavage rate [2]: 0.00425 ± 0.003

UCCUGCUACAGCUUGCAUAGUAUCUUAGUUA
pre-steady-state target cleavage rate [1, 3]: 0.259 ± 0.027 | pre-steady-state target cleavage rate [1, 4]: 0.00985 ± 0.0022 | pre-steady-state target cleavage rate [2]: 0.00633 ± 0.0017

UCCUCCUUCAGCUUGCAUAGUAUAUAGUUA
pre-steady-state target cleavage rate [1, 3]: 0.216 ± 0.022 | pre-steady-state target cleavage rate [1, 4]: 0.00364 ± 0.0025 | pre-steady-state target cleavage rate [2]: 0.0124 ± 0.0058
